# According to PMC7862700, “An all-to-all approach to the identification of sequence-specific readers for epigenetic DNA modifications on cytosine”:
# Experiments:
# Experiment in all cases: DAPPL (digital affinity profiling via proximity ligation, sequencing); 10 mM Tris-HCl pH 7.5, 50 mM NaCl, 1 mM DTT, 4% glycerol, room temperature, 30 min; GST-TFs on glutathione beads, 16-mer random dsDNA library, 0.1% formaldehyde crosslink after washing; high values mean tight binding
# FEV = target: T1, FEV (Homo sapiens, UniProt Q99581 1-238); details: protein: recombinant; tags: N-terminal GST; dsDNA, one strand shown
# T1 sequence: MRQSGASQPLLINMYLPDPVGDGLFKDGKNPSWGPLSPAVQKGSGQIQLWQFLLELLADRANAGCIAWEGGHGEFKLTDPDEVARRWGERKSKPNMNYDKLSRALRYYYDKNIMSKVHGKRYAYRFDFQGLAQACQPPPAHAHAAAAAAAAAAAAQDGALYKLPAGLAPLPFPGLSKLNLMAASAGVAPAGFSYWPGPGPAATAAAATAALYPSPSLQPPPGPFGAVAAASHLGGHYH
# Procedure, shortened: (§1)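 Pools were built from human transcription factors expressed in yeast as GST fusions, captured on glutathione beads and DNA-barcoded, along with a tag-only sample. Incubation with 200 nmole of a 16-mer random double-stranded DNA library lasted 30 min at room temperature in Tris/NaCl/DTT/glycerol buffer, and was followed by washing, 0.1% formaldehyde crosslinking, proximity ligation, PCR amplification and Illumina NextSeq500 sequencing. Binding signal is the quotient of each hexamer's read frequency for a factor and its frequency for the tag-only sample.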
# ETV5 = ETV5 (Homo sapiens, UniProt P41161 1-510); details: protein: recombinant; tags: N-terminal GST; dsDNA, one strand shown
# Procedure, shortened: as §1
# HSF1 = HSF1 (Homo sapiens, UniProt Q00613 1-529); details: protein: recombinant; tags: N-terminal GST; chain copies: 3; dsDNA, one strand shown
# Procedure, shortened: as §1
# SPIC = target: T2, SPIC (Homo sapiens, UniProt Q8N5J4 1-248); details: protein: recombinant; tags: N-terminal GST; dsDNA, one strand shown
# T2 sequence: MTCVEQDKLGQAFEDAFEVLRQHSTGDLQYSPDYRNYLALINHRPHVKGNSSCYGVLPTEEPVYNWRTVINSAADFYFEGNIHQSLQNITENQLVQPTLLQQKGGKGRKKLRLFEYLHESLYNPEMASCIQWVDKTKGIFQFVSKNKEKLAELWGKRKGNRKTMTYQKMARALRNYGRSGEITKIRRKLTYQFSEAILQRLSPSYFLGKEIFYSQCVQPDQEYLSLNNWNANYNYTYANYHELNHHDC
# Procedure, shortened: as §1
# ELF4 = ELF4 (Homo sapiens, UniProt Q99607 1-663); details: protein: recombinant; tags: N-terminal GST; dsDNA, one strand shown
# Procedure, shortened: as §1
# ELK4 = target: T3, ELK4 (Homo sapiens, UniProt P28324-2 1-405); details: protein: recombinant; tags: N-terminal GST; dsDNA, one strand shown
# T3 sequence: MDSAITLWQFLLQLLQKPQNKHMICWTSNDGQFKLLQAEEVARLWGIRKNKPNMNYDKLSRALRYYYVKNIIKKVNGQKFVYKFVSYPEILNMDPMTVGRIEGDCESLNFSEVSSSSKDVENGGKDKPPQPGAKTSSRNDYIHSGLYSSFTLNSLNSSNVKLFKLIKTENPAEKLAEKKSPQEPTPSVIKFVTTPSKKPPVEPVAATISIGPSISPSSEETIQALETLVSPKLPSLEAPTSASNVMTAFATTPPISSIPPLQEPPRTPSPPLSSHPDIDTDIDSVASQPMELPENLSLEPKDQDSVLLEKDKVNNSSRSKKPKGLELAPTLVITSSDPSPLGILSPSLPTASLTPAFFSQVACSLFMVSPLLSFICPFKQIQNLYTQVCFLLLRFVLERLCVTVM
# Procedure, shortened: as §1
# ETV2 = target: T4, ETV2 (Homo sapiens, UniProt O00321 1-342); details: protein: recombinant; tags: N-terminal GST; dsDNA, one strand shown
# T4 sequence: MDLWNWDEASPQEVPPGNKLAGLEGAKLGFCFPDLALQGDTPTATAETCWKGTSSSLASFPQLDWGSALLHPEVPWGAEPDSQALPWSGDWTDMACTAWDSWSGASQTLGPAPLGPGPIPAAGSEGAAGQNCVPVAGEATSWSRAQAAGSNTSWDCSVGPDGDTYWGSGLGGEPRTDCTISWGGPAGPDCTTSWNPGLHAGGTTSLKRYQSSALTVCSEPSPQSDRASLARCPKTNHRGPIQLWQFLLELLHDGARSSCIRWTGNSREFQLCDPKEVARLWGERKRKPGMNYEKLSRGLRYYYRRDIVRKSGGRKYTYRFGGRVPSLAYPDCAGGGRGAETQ
# Procedure, shortened: as §1
# ELF3 = target: T5, ELF3 (Homo sapiens, UniProt P78545 1-371); details: protein: recombinant; tags: N-terminal GST; dsDNA, one strand shown
# T5 sequence: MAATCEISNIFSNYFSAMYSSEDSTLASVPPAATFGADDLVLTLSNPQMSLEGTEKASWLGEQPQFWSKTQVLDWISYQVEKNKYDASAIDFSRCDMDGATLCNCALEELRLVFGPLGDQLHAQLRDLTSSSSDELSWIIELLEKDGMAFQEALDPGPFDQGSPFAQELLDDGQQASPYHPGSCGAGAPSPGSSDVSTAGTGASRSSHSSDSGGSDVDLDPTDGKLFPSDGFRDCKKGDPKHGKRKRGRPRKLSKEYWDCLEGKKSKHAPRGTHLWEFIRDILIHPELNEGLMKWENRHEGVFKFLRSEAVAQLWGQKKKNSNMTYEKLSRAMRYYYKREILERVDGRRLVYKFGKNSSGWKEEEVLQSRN
# Procedure, shortened: as §1
# CRX = CRX (Homo sapiens, UniProt O43186 1-299); details: protein: recombinant; tags: N-terminal GST; dsDNA, one strand shown
# Procedure, shortened: as §1
# Chain of ELF4 (Q99607 whole entry): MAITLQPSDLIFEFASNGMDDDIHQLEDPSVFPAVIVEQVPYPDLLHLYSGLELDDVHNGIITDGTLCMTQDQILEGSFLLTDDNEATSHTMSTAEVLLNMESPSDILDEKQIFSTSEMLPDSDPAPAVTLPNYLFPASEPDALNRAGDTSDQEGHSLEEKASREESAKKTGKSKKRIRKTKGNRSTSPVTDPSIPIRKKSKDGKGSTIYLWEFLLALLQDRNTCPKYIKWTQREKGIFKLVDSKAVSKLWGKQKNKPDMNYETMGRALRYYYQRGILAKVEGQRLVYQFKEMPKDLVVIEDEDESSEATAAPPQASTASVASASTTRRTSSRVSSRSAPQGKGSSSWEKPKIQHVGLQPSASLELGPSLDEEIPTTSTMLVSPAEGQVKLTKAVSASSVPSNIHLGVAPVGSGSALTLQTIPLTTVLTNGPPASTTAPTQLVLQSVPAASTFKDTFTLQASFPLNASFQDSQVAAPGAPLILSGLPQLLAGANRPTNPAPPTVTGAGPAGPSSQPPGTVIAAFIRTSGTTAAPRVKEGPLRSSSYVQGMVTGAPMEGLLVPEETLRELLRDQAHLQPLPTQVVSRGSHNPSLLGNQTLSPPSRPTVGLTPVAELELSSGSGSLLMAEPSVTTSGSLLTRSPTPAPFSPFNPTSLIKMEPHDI
# Chain of HSF1 (Q00613 whole entry): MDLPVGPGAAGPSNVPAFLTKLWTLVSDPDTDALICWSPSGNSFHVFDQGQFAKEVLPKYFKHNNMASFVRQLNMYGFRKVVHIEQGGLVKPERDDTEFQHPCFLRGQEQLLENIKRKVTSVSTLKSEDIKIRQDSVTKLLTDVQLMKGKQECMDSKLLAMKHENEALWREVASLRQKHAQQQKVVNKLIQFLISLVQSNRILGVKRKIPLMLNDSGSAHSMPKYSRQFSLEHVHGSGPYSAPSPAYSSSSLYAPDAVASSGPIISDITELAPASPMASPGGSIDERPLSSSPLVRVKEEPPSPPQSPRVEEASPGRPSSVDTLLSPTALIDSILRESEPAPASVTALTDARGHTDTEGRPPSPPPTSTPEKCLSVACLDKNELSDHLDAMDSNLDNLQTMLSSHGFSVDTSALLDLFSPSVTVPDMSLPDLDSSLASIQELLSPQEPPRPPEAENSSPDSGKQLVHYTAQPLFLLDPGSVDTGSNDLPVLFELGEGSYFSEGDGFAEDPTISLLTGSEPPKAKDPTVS
# Chain of ETV5 (P41161 whole entry): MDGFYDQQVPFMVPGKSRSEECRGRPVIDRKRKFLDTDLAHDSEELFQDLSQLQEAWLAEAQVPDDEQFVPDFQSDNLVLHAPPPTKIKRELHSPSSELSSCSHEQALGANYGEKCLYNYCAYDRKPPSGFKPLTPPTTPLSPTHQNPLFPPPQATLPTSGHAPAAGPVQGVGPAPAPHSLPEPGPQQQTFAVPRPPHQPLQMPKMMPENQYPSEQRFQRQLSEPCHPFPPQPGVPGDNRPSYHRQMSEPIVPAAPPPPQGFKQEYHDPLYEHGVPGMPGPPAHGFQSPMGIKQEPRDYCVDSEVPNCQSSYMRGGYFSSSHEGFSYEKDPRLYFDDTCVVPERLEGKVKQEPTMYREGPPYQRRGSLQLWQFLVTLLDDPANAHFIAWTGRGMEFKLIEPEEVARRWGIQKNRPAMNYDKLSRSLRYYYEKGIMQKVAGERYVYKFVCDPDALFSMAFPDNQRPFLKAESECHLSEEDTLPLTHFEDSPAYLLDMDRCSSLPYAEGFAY
# Chain of CRX (O43186 whole entry): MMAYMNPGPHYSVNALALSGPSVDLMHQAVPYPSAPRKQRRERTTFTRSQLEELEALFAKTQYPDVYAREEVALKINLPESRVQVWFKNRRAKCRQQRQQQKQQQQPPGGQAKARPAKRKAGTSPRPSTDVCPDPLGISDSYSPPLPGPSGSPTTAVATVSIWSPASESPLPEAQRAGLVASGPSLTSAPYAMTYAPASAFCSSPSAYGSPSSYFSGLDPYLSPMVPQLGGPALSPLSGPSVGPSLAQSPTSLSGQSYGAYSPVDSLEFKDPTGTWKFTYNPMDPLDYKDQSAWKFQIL
sequence,measurement,setting,value
GAAATA,binding signal,FEV,"1.54 fold enrichment (6-mer frequency, TF over GST control)"
same,binding signal,ETV5,"1.63 fold enrichment (6-mer frequency, TF over GST control)"
same,binding signal,HSF1,"1.21 fold enrichment (6-mer frequency, TF over GST control)"
same,binding signal,SPIC,"1.43 fold enrichment (6-mer frequency, TF over GST control)"
same,binding signal,ELF4,"1.35 fold enrichment (6-mer frequency, TF over GST control)"
same,binding signal,ELK4,"1.39 fold enrichment (6-mer frequency, TF over GST control)"
same,binding signal,ETV2,"1.42 fold enrichment (6-mer frequency, TF over GST control)"
same,binding signal,ELF3,"1.62 fold enrichment (6-mer frequency, TF over GST control)"
same,binding signal,CRX,"1.11 fold enrichment (6-mer frequency, TF over GST control)"
